In PubChem BioAssay (NCI):
About 79,000 compounds went through this panel and 15% of them were active in at least one assay; those are over-represented in the sample as a whole. A number with no mark means an inactive call. Active and inactive are the calls of the source. No stated cut-off is given here; in the data, active means growth inhibition above about 70%; inactive means the rest.

Experiments:
[1] = NCI Yeast Anticancer Drug Screen. Data for the rad50 strain (AID 155);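 further: 0% = growth of vehicle-only cultures of the same strain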; settings: S. cerevisiae rad50 strain growth inhibition; at 50.0 µM; hits give high values
Outline: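 Compounds were tested on a yeast strain with an engineered DNA damage repair alteration; the reported value is growth inhibition normalised to vehicle treatment.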

[2] = NCI Yeast Anticancer Drug Screen. Data for the mec2-1 strain (AID 157); settings: S. cerevisiae mec2-1 strain, at 50.0 µM, hits give high values
Outline: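 Test agents were screened against the mec2-1 yeast strain, with defined DNA repair or cell cycle alteration. Growth was scored as inhibition against vehicle-only controls.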

[3] = NCI Yeast Anticancer Drug Screen. Data for the sgs1 mgt1 strain (AID 161);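 further: 0% = growth of cultures given vehicle only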; settings: S. cerevisiae sgs1 mgt1 strain, at 50.0 µM, hits give high values
Outline: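 Inhibition of yeast growth, normalised to vehicle-treated controls, is reported for a strain bearing genetic alterations in DNA damage repair.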

[4] = NCI Yeast Anticancer Drug Screen. Data for the cln2 rad14 strain (AID 165);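 further: 0% = growth equal to vehicle treated cultures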; settings: S. cerevisiae cln2 rad14 strain, at 50.0 µM, hits give high values
Outline: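 Growth of compound-exposed yeast (cln2 rad14 genotype) measured and expressed as inhibition relative to vehicle.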

[5] = NCI Yeast Anticancer Drug Screen. Data for the bub3 strain (AID 167); settings: S. cerevisiae bub3 mutant strain, at 50.0 µM, hits give high values
Outline: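 Growth of a checkpoint-deficient yeast mutant is measured after compound exposure. Values represent inhibition relative to vehicle.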

[6] = NCI Yeast Anticancer Drug Screen. Data for the mlh1 rad18 strain (AID 175); settings: S. cerevisiae mlh1 rad18 strain growth inhibition; at 50.0 µM; hits give high values
Outline: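 In this whole-cell yeast screen, a strain with altered DNA damage repair is challenged with compound, and its growth is measured against matched vehicle-treated controls.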

Row | SMILES | growth inhibition [1] | growth inhibition [2] | growth inhibition [3] | growth inhibition [4] | growth inhibition [5] | growth inhibition [6]
1 | CN(C)c1ccc(C(c2c(O)c3ccc(O)cc3oc2=O)c2c(O)c3ccc(O)cc3oc2=O)cc1 | 8.4% | 7.75% | 22.2% | 32.7% | 3.9% | 11.4%
2 | [NH2-].[NH2-].[NH2-].[NH2-].[NH2-].[NH2-].[Ru+6] | -15.8% | -12.1% | -21.9% | 9.4% | -24.1% | -20.8%
3 | CCOS(=O)(=O)c1ccc(C)cc1 | 13.8% | 8.25% | 3.35% | -0.95% | 8.45% | -5.2%
4 | CCCCCCCCCSCP(=O)(OCC)OCC | 99.5% (active) | 99.8% (active) | 99.7% (active) | 98.9% (active) | 99.5% (active) | 99.7% (active)
5 | CN(C)CCNC(=O)c1ccc(N(CCCl)CCCl)c([N+](=O)[O-])c1[N+](=O)[O-] | 36.4% | 20.4% | 30.8% | 17.6% | 9.65% | 34%
6 | C#CCOC(N)=O | 1.05% | -15.1% | -7.65% | -18.6% | -14.8% | -17.6%
7 | CC(C)CCCC(C)CCC1C(=O)NC(=S)NC1=O (stereo not drawn) | 8.45% | 10.2% | -4.4% | 1.75% | -3.05% | 32.1%
8 | COc1cccc(N2CCNCC2)c1 | -5.2% | -12.6% | 12.4% | 4.2% | -6.6% | 25.1%
9 | S=C=Nc1cccc2ccccc12 | -13.7% | -11.8% | -10.1% | 17.5% | -6.45% | -6.1%
10 | O=C(Nc1ccc(S(=O)(=O)F)cc1)c1ccc2ccccc2c1O | 9.85% | 31.8% | 32.5% | 2.15% | 27.9% | 25.4%
11 | [CH3][Sb]1([CH3])([I])[CH2]CC[CH2]1 | -6.55% | -5.35% | -5.75% | -11.1% | 27.2% | 33.9%
12 | O=C1C=CC(=O)N1CO | 23.2% | 19.2% | 9% | 6.4% | 26.9% | 9.25%
13 | Nc1nc(-c2ccccc2)c[se]1 | 63.6% | 32.3% | 30.6% | 16.6% | -7.65% | 31.4%
14 | CC1=CC(=Nc2ccc(N(CCCl)CCCl)cc2)C=C(C)C1=O | 3.2% | -16.6% | 12.2% | 13.8% | 8.15% | 37.1%
15 | CCN(CC)CCO | -4.1% | -4.9% | -9.6% | 7.05% | 15.2% | -23.6%
16 | O=C1NC(=O)C(O)(Cc2ccccn2)C(=O)N1 | 9.9% | 6.45% | 13.5% | 13.2% | -21.1% | -6.65%
17 | COC(=O)CP(=O)(OC)OC | 5.3% | -24.1% | 1.8% | -3.15% | 1% | 7.2%
18 | Oc1ccccc1/C=N/C(O)C(Cl)(Cl)Cl (stereo not drawn) | 30.2% | 31.6% | 34.9% | 41.3% | 48.1% | 30.6%
19 | S=P(C1CCCCC1)(C1CCCCC1)C(c1cccnc1)N1CCCC1 (stereo not drawn) | -6.85% | -9.1% | -6.3% | -5.85% | 20.6% | 14.1%

Row | SMILES | growth inhibition [1] | growth inhibition [2] | growth inhibition [3] | growth inhibition [4] | growth inhibition [5] | growth inhibition [6]
20 | C[N+]1(C)C2CC(O)CC1C1OC12 (stereo not drawn) | -4.35% | 5.15% | 1.45% | 2.85% | -3.75% | 4.45%
21 | Fc1ccccc1N=C=S | 4.55% | -12% | 5.65% | 18.1% | 14.6% | 2.75%
22 | CN1CN(c2ccccc2)C2(CCN(Cc3csc4ccccc34)CC2)C1=O | -50.9% | -31.5% | -47.5% | -1.3% | -7.1% | -20.1%
23 | CC(=O)CC(C)=O | -7.2% | 3.8% | -3% | -11.3% | 1.7% | 1.8%
24 | O=c1oc2cc(O)ccc2c(O)c1C(c1ccc2ccccc2c1)c1c(O)c2ccc(O)cc2oc1=O | 8.65% | 31.2% | 36.7% | 35.8% | 17.2% | -17.4%
25 | CC1(c2ccccc2)CC12C(=O)NC(=O)NC2=O (stereo not drawn) | -69.1% | -22.6% | -18.9% | -8.75% | -27.7% | -20.9%
26 | C(=NCCN1CCOCC1)=NC1CCCCC1 | -22.4% | -3.25% | -10.9% | -21.1% | -58.1% | -16.1%
27 | C1CCC(N2CSC3CCCCC32)CC1 (stereo not drawn) | -0.65% | -12.2% | 4.35% | -18.2% | 16.2% | 5.6%
28 | O=Cc1ccccc1O.[Nd] | -0.65% | -33.6% | 17.2% | 6.65% | 3.9% | 6.6%
29 | O=[N+]([O-])c1ccc(/C=C/c2cc(Cl)ccc2S(=O)(=O)F)c(Cl)c1 | 2.6% | -0.85% | 6.8% | 13.4% | 12.9% | -4.35%
30 | Oc1ccccc1I | 11.9% | 4.85% | -57% | -8.7% | -42.9% | -14.2%
31 | Oc1ccc(Cl)c(Cl)c1 | -3.45% | -32.5% | -72.8% | -3.1% | -51.5% | -13.8%
32 | CC[N+]1(CC)CC[N+](CC)(CC)CC1 (tested in a mixture with another compound) | 6.1% | -28.8% | 4.85% | 0.45% | -0.95% | 29.1%
33 | CC(C)CNC12CN3CN(CN(C3)C1)C2 | -9.25% | -11.2% | -6% | -27.9% | -4.85% | -23.7%
34 | [C-]#[O+].[C-]#[O+].[C-]#[O+].[W].c1ccc([PH+](CC[PH+](c2ccccc2)c2ccccc2)CC[PH+](c2ccccc2)c2ccccc2)cc1 | 0.6% | -18.7% | -1.8% | 3.45% | 3.85% | 2.6%
35 | CN1C2CCC1CC1(C2)SCCS1 | 2.5% | 3.85% | 3.1% | 6.2% | 6.85% | 4.45%
36 | Cc1ccc([NH-])c([NH-])c1.[Cl][Pt+2][Cl] | 22.1% | 0.25% | 30.4% | 12.3% | -2.85% | 13.7%
37 | Clc1cc[c]([Sb]2([c]3ccc(Cl)cc3)([c]3ccc(Cl)cc3)[O]C(C(Cl)(Cl)Cl)[O]2)cc1 (stereo not drawn) | 98.3% (active) | 98.5% (active) | 98.2% (active) | 98.2% (active) | 97% (active) | 97.8% (active)
38 | O=C1CCN(C2(c3ccccc3)CCCCC2)CC1 | 3.85% | -4.1% | 3.55% | -5.1% | -8.85% | -1.35%
